Results on 130 sequences are retold here after a collection of fitness landscapes (doi:10.1038/s41467-024-54723-y).

Over roughly 18,000 sequences, “TetR repression strength (sort-seq, GFP reporter)” has its median near 0.23; the highest 2% begin near 0.68. Shown is part of a subset that was picked to be rich in the highest values.

Chain of TetR (class B, Tn10) (P04483 whole entry): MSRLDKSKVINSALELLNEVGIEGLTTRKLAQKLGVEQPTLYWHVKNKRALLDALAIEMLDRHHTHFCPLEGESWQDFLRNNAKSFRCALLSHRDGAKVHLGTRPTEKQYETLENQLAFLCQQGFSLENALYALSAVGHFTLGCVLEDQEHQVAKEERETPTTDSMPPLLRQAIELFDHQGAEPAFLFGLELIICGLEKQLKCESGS

This test has as its target TetR (class B, Tn10) (UniProt P04483). Nature of the test: TetR repression strength (sort-seq, GFP reporter) (relative to tetO2 = 1); higher = stronger repression. Particulars: E. coli. In a few lines: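 Escherichia coli SIG10-MAX cells carried a low-copy plasmid library in which eight operator positions were randomized between a constitutive promoter and sfGFP, and TetR was expressed constitutively. After 5 h of growth at 37 °C in LB with 50 µg/mL chloramphenicol, 10^6 cells were FACS-sorted into 13 fluorescence bins, and each bin was Illumina-sequenced. Repression strength was the top bin index plus one minus the read-weighted mean bin, divided by the value for the unaltered operator. Across three independent transformations, only library members with ≥30 reads in every replicate and a CV ≤0.5 were averaged.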
Turning to TCCCGATAAGTGGCCGAGA, the TetR repression strength is 0.171.
TCCCTCAAAGTGTACGAGA came in with a TetR repression strength of 0.165.
Sequence TCCCTTGTAGTCCGGGAGA yielded a TetR repression strength of 0.387.
In the case of TCCCGTGCAGTCGTCGAGA, the TetR repression strength was 0.216.
With TCCCGGGGAGTCCTCGAGA, the TetR repression strength amounted to 0.242.
To TCCCGGTAAGTGATAGAGA belongs 0.609.
To TCCCTTTGAGTATGGGAGA belongs 0.0551; to TCCCTATTAGTGGTGGAGA, 0.0415.
The figure for TCCCAGGGAGTCAGTGAGA is 0.319; for TCCCCACAAGTGGATGAGA it is 1.22.
Regarding TCCCCGGGAGTGAGGGAGA, the TetR repression strength is 0.13.
The figure for TCCCTTTCAGTGATAGAGA is 0.785; for TCCCGTCGAGTGTTCGAGA it is 0.218; for TCCCGGAAAGTTGTGGAGA it is 0.275.
TCCCAGCGAGTGACGGAGA registered a TetR repression strength of 0.207.
The figure for TCCCAGCTAGTTTCTGAGA is 0.207; for TCCCTGTTAGTGCTCGAGA it is 1.15; for TCCCTAGTAGTACGAGAGA it is 1.22.
To TCCCGGGTAGTTACTGAGA belongs 0.123.
To TCCCGTGTAGTAAGGGAGA belongs 0.307; to TCCCAGCGAGTATGAGAGA, 0.0754; to TCCCATGTAGTCCTGGAGA, 0.341.
As to TCCCATGAAGTGTGTGAGA, the TetR repression strength turned out to be 0.127.
As for TCCCTCGAAGTGGGGGAGA, the TetR repression strength was 0.0994.
The figure for TCCCTCTCAGTGCCAGAGA is 0.585.
To TCCCCGGAAGTTACGGAGA belongs 0.343.
Sequence TCCCAGTCAGTTTGCGAGA gave a TetR repression strength of 0.167.
To TCCCTGCTAGTGATCGAGA belongs 0.745.
To TCCCAGTTAGTCTTTGAGA belongs 0.334; to TCCCTATCAGTAACAGAGA, 0.539.
To TCCCGTGGAGTACTAGAGA belongs 0.229; to TCCCGCCGAGTCGAGGAGA, 0.36; to TCCCTACGAGTACTCGAGA, 0.207.
Sequence TCCCATGGAGTTCGGGAGA showed a TetR repression strength of 0.228.
As to TCCCAATCAGTCATCGAGA, the TetR repression strength is 0.557.
The figure for TCCCTGGCAGTGATGGAGA is 0.189; for TCCCTCTAAGTTGAGGAGA it is 0.0793.
Regarding TCCCACACAGTATGTGAGA, the TetR repression strength came to 0.13.
The figure for TCCCCGTAAGTACAGGAGA is 0.368; for TCCCTAATAGTGCTTGAGA it is 1.01.
To TCCCGAAGAGTGTTGGAGA belongs 0.268.
The figure for TCCCTGGTAGTCGAAGAGA is 0.187.
On to TCCCGGTTAGTTACGGAGA, for which the TetR repression strength was 0.211.
The figure for TCCCGCCAAGTGCGCGAGA is 0.258; for TCCCTGAAAGTCACGGAGA it is 0.337.
To TCCCGGTAAGTAGGAGAGA belongs 0.229; to TCCCACCTAGTCTGCGAGA, 0.302.
TCCCAATCAGTGGTAGAGA: the TetR repression strength was 0.521.
To TCCCGACAAGTTATCGAGA belongs 0.226; to TCCCTGTCAGTTGGCGAGA, 0.874.
The figure for TCCCAGTGAGTTGCCGAGA is 0.212; for TCCCATACAGTGCGCGAGA it is 0.394; for TCCCACATAGTAAGTGAGA it is 0.207.
For TCCCTAGCAGTGTTTGAGA, the TetR repression strength stood at 0.369.
To TCCCCTTAAGTGGTAGAGA belongs 0.201; to TCCCATGCAGTGCACGAGA, 0.17; to TCCCCCATAGTTAGGGAGA, 0.
For the sequence TCCCTATCAGTGAGAGAGA, the TetR repression strength amounted to 0.948.
For the sequence TCCCGGTGAGTGACCGAGA, the TetR repression strength came out at 0.207.
To TCCCTATTAGTGAGAGAGA belongs 0.631; to TCCCGAGCAGTGATCGAGA, 0.708; to TCCCAACGAGTAATGGAGA, 0.395.
To TCCCTTCTAGTTGCTGAGA belongs 0.73; to TCCCATGAAGTAAGGGAGA, 0.284; to TCCCGTTGAGTCGATGAGA, 0.335.
TCCCGTCCAGTGTGTGAGA: the TetR repression strength was 0.22.
To TCCCTTTGAGTAGGTGAGA belongs 0.168; to TCCCCGGAAGTAGGCGAGA, 0.186.
For TCCCATATAGTTAGCGAGA, the TetR repression strength came out at 0.247.
To TCCCCCTCAGTTGTAGAGA belongs 0.237; to TCCCGGGCAGTCGTCGAGA, 0.311; to TCCCTCGAAGTAGAAGAGA, 0.297.
The figure for TCCCATGGAGTATGAGAGA is 0.417.
To TCCCTTATAGTACAGGAGA belongs 0.103; to TCCCTTATAGTCGCGGAGA, 0.142.
Take TCCCTTTAAGTCGACGAGA: the TetR repression strength was determined as 0.285.
The figure for TCCCGGTTAGTAATTGAGA is 0.345; for TCCCGGTGAGTATGCGAGA it is 1.15; for TCCCGAACAGTAACGGAGA it is 0.571.
To TCCCGTGGAGTTGACGAGA belongs 0.0573; to TCCCATACAGTTGAGGAGA, 0.0487; to TCCCGGAGAGTTACAGAGA, 0.245.
The figure for TCCCGAGGAGTTAACGAGA is 0.535; for TCCCTCTGAGTTTGCGAGA it is 0.335; for TCCCTGATAGTTTGAGAGA it is 0.382.
The sequence TCCCTGGGAGTGACAGAGA returned a TetR repression strength of 0.299.
The figure for TCCCCACTAGTAAAAGAGA is 0.303; for TCCCTCAGAGTGTTAGAGA it is 0.248.
To TCCCGATCAGTGAACGAGA belongs 0.628; to TCCCGACTAGTTAGCGAGA, 0.682; to TCCCTCGTAGTGGGTGAGA, 0.815.
To TCCCTGTCAGTGAGAGAGA belongs 0.444; to TCCCTTACAGTCTACGAGA, 0.405; to TCCCCGCGAGTTGAAGAGA, 0.335.
In turn, TCCCGAAAAGTGCAGGAGA yielded a TetR repression strength of 0.26.
To TCCCCACCAGTGAGGGAGA belongs 0.933; to TCCCGTCGAGTAGGGGAGA, 0.127.
Sequence TCCCTTTTAGTGAATGAGA returned a TetR repression strength of 0.889.
To TCCCTAGCAGTGATAGAGA belongs 0.858; to TCCCAATCAGTGAATGAGA, 0.603; to TCCCTGTGAGTGGACGAGA, 0.227.
To TCCCAGACAGTGCGAGAGA belongs 0.219.
To TCCCACCGAGTAGGCGAGA belongs 0.166; to TCCCGGGGAGTAGCTGAGA, 0.709.
For TCCCTTGCAGTTAACGAGA, the TetR repression strength stood at 0.104.
The figure for TCCCGGGAAGTGTGTGAGA is 0.177; for TCCCCTCGAGTGTTTGAGA it is 0.92.
To TCCCGCTTAGTGTCAGAGA belongs 0.634; to TCCCCAGCAGTGATAGAGA, 0.186.
To TCCCGAAGAGTAAGTGAGA belongs 0.207; to TCCCGGAGAGTGCTGGAGA, 1.07.
Take TCCCTATAAGTCGTCGAGA: the TetR repression strength was determined as 0.307.
To TCCCGGTCAGTGCAGGAGA belongs 0.531; to TCCCTAAAAGTTTGAGAGA, 0.334.
To TCCCGTGCAGTCGTGGAGA belongs 1.
The figure for TCCCATTGAGTTCGGGAGA is 0.851.
TCCCGTGTAGTTGTTGAGA yielded a TetR repression strength of 0.0138.
To TCCCTTAAAGTGATCGAGA belongs 0.207; to TCCCTAACAGTAATAGAGA, 0.569.
The figure for TCCCGCAGAGTGTCTGAGA is 0.216.
To TCCCTGTTAGTTTGAGAGA belongs 0.856.
Take TCCCCATCAGTGGTAGAGA: the TetR repression strength turned out to be 0.417.
TCCCAATCAGTGAAGGAGA came in with a TetR repression strength of 0.671.
To TCCCCGAGAGTGTTGGAGA belongs 0.156.
The figure for TCCCTTCAAGTTTGAGAGA is 0.185.
The figure for TCCCCACAAGTGTCAGAGA is 0.352.
TCCCGTGGAGTGTTCGAGA: the TetR repression strength is 0.914.
To TCCCTGTTAGTGCGGGAGA belongs 0.226; to TCCCCAACAGTTAGGGAGA, 0.218; to TCCCGTTTAGTGGGTGAGA, 0.306.
